From PubChem BioAssay
ATXN2 expr inh = Primary qHTS for Inhibitors of ATXN expression. HEK-293 ATXN2-luciferase reporter, luminescence, 24 h. Potency, µM (series often up to 57 µM), for the others: at the top dose activity change, negative = inhibition, usual class: inhibitors. 360,000 tested, 0.72% active; also: potency is read from the fitted curve at half-maximal effect; % is scaled to controls: 0 for no effect and ±100 for the full control effect; nearly all actives have a fitted effect of over 55% in size
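qHTS (up to 57 uM final) was run with 24 h compound exposure of reporter cells at 37 °C. Each well was multiplexed: SteadyGlo luminescence measured ATXN2-luciferase expression after a fluorogenic Gly-Phe-AFC viability readout (25 uM final).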
HepG2 tox = qHTS for Inhibitors of TGF-b: Cytotox Counterscreen | HepG2 CAGA-GFP viability, ATP luminescence, 18 h | Potency, µM (titrated, usually from 46.1 µM), inactives show at the highest dose activity change, negative = cytotoxicity, most hits filed as cytotoxic | 410,000 tested, 0.76% active; also: potency is read from the fitted curve at half-maximal effect
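HepG2 CAGA-GFP cells (1000/well, DMEM with 1% FBS) received compound, then TGF-beta at 500 pg/mL final, and were incubated 18 hours at 37 degrees C. Viability was read by CellTiter-Glo luminescence. Media-only wells were set as complete cell-killing and DMSO as no toxicity.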
D3 ag = qHTS of D3 Dopamine Receptor Agonist: qHTS; max activation, %; D3R DiscoveRx beta-arrestin cells, luminescence, 90 min; D(3) dopamine receptor (Homo sapiens), P35462; 410,000 tested, 0.58% active; in the data active = max activation above about 30%; also: 0% is about no effect
Target sequence (P35462 whole entry, looked up): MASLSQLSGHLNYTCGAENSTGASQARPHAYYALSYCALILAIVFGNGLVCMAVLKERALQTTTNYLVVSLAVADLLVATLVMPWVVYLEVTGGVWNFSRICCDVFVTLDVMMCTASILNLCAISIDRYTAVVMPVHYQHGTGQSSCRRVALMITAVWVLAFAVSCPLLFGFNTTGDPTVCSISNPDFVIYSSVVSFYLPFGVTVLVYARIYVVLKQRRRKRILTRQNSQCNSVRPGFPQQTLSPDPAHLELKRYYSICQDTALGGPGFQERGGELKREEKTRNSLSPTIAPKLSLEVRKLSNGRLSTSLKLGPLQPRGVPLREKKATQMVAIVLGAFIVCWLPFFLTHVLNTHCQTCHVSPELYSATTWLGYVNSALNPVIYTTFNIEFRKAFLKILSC
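Cells at 1500/well, incubated overnight, then treated with pinned compounds (dopamine as control) for 90 min at 37 degrees C. DiscoveRx reagent added for 30 - 60 minutes at room temperature; luminescence read.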
TGFb inhibitor = qHTS for Inhibitors of TGF-b; Potency, µM (highest dose often 46.1 µM), for inactives: at the highest dose activity, negative = inhibition, actives largely listed as inhibitors; HepG2 CAGA-GFP TGF-b/SMAD3 reporter, GFP fluorescence, 18 h; TGF-beta stimulated, 500 pg/mL final; 410,000 tested, 1.2% active; also: potency is read from the fitted curve at half-maximal effect; % is scaled to controls: 0 for no effect and ±100 for the full control effect; nearly all actives have a fitted effect of over 65% in size
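Using HEPG2 CAGA-GFP reporter cells at 1000 cells/well, we pinned test compounds, stimulated with recombinant TGF-beta (500 pg/mL final) and measured total well GFP after 18 h.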
D3 antag = qHTS of D3 Dopamine Receptor Antagonist: qHTS; AID 652054, 2013; D3R cells, DiscoveRx beta-arrestin luminescence, antagonist mode; stronger effect = lower value; max response, negative = inhibition, %; D(3) dopamine receptor (Homo sapiens), P35462; 360,000 tested, 2.5% active; in the data active = max response below about -50%; inconclusive = no clear call, values can overlap the other calls; also: % is scaled to controls: 0 for no effect and ±100 for the full control effect
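Cells plated overnight at 1500 cells/well, then exposed to library compounds with dopamine controls for 90 minutes at 37 degrees C. DiscoveRx reagent added for 30–60 minutes at room temperature; luminescence read, quantitative HTS format.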
ATXN viability = Viability Counterscreen for Primary qHTS for Inhibitors of ATXN expression; S2 cells (HEK-293 line with an ATXN2-luciferase reporter) viability, CellTiter-Fluor protease fluorescence, 24 h; Potency, µM (titrated, usually from 56.7 µM), most hits filed as cytotoxic; 400,000 tested, 0.49% active; also: potency is read from the fitted curve at half-maximal effect; nearly all actives have a fitted effect of over 40% in size
An asterisk follows results filed as active; i = inactive; ? = inconclusive; · = not tested or not shown; ! = a repeat was not active; [ ] = another dose, or the depositor's remark. A selection: hits, their analogues and other compounds. The true share with any hit is near 4.7%. Unless noted, calls follow the shape of the dose curve; as a rule, active = well fitted curve in the direction sought with a large enough effect; inconclusive = small, poorly fitted or top-dose-only effect, or another doubt; inactive = no such curve, though single readings can be large; an effect the other way counts as inactive or inconclusive.

SMILES | ATXN2 expr inh | HepG2 tox | D3 ag | TGFb inhibitor | D3 antag | ATXN viability
C[C@@H](CO)NC(=O)[C@@H]1C=C2c3cccc4[nH]cc(c34)C[C@H]2N(C)C1 | · | · | 38* | · | · | ·
OCCN1C2CCC1CC(O)(c1ccc(F)cc1)C2 (stereo not given) | -8% | 3% | -22 | -6% | -68* | i
COc1cccc(-c2nnc3n(Cc4ccccc4Cl)c(=O)c4ccccc4n23)c1O | -32% | -43% | 0 | -21% | · | ?
C[C@H]1O[C@@H](OC2CC[C@]3(C=O)[C@H]4CC[C@]5(C)[C@@H](C6=CC(=O)OC6)CC[C@]5(O)[C@@H]4CC[C@]3(O)C2)CC2OC(C)(C)OC21 (stereo not given in full) | · | -57% | 1 | 2µM* | 34 | ?
Ic1ccccc1CN[C@@H]1C2CCN(CC2)[C@@H]1C(c1ccccc1)c1ccccc1 | ? | 11µM* | 0 | ? | -15 | 22µM*
C=C1C(=O)OC2CC3(C)OC3CCC(C)=CC(OC(C)=O)C12 (stereo not given) | ? | -100% | -10 | 18µM* | -52* | ·
CCOc1c(Cl)cc(CNC(C)C(O)c2ccccc2)cc1OC (stereo not given) | · | 6% | 1 | -13% | 0 | ·
COc1ccc(C(=O)Nc2nnc(S(=O)(=O)N(CC(C)C)c3ccc(C)cc3)s2)cc1OC | · | -1% | -27 | ? | · | ·
Cc1ccc(-c2cc(-c3ccccc3)cc(-c3ccccc3)[n+]2-c2ccccc2)cc1 | 3.5µM* | -65% | 11 | 5.6µM* | -13 | 13µM*
Clc1ccc(Cl)cc1 | · | · | -8 | · | · | ·
CCOP(=O)(OCC)/C(C#N)=C/c1ccc(-c2ccc(F)cc2F)o1 | · | 1% | 2 | -5% | 27 | ?
CC1OC(OC2C=C3CCC4C(CCC5(C)C(c6ccc(=O)oc6)CCC45O)C3(C)CC2)C(O)C(OC2OC(CO)C(O)C(O)C2O)C1O (stereo not given) | 0.0075µM* | -54% | 14 | 0.4µM* | 73 | ?
Cc1ccc([C@H]2C[C@H](n3cc(C4CC4)nn3)[C@@H](O)CN2Cc2cccs2)cc1 | 16% | -24% | -3 | -26% | 2 | ?
Cc1ccccc1N1CCN(Cc2ccc3c(c2)OCO3)CC1 | ? | 10% | -17 | 0% | -76* | i
CCOC(=O)N(c1ccccc1)P1(=S)OCCO1 | 3% | -1% | 3 | 41% | -52* | i
CCOC(=O)c1ccc(-[n+]2c(-c3ccccc3)cc(-c3ccccc3)cc2-c2ccccc2)cc1 | 0% | -41% | 5 | ? | 89 | ?
CN1CC(C(=O)c2ccc(F)cc2)C(c2ccc(F)cc2)C1 (stereo not given) | -12% | -21% | -13 | 0% | -129* | i
Clc1ccc(OCC#CCN2CCCC2)cc1 | 16% | -24% | -31 | -6% | -55* | i
C=C1C(=O)O[C@@H]2C[C@@H](C)[C@H]3C=CC(=O)[C@]3(O)C[C@@H]12 | ? | -40% | 10 | 13µM* | ? | ·
Cc1cccc(-n2c(/C=C/c3ccc([N+](=O)[O-])o3)nc3ccccc3c2=O)c1 | 14µM* | -25% | 15 | ? | 6 | ?
C[C@]12CC[C@H]3C(=CCc4cc(O)ccc43)[C@@H]1CCC2=O | 8% | 23% | 11 | 35% | 27 | i
CN(C)C(=S)SSC(=S)N(C)C | ? | 0.1µM* | 6 | -92% | -74* | 22µM*
CN1[C@@H]2CC[C@H]1CC(OC1c3ccccc3CCc3ccccc31)C2 (stereo not given in full) | -5% | -32% | -88 | 52% | -91* | i
c1ccc(-c2cc(-c3ccccc3)[n+](-c3ccccc3)c(-c3ccccc3)c2)cc1 | 8.9µM* | -23% | 1 | 13µM* | 8 | ·
C[C@H]1CC[C@@H]2[C@@H](C)[C@H]3C(C[C@H]4C5CC[C@H]6C[C@@H](O)CC[C@]6(C)C5CC[C@]34C)N2C1 (stereo not given in full) | · | -9% | · | -21% | · | ·
SMILES | ATXN2 expr inh | HepG2 tox | D3 ag | TGFb inhibitor | D3 antag | ATXN viability
Cc1cccc(-n2c(/C=C/c3ccccc3O)nc3ccccc3c2=O)c1 | · | -22% | 3 | 11µM* | · | ·
O=c1[nH]c(=O)n(-c2cccc3ccccc23)c(O)c1C=NCc1ccc2c(c1)OCO2 | 4% | -19% | -1 | -12% | -63* | i
CN1CCc2cccc(Cl)c2CC1 | -6% | -17% | -71 | 1% | -78* | i
Cc1ccc2oc(-c3ccc(Cl)cc3)c(O)c(=O)c2c1 | ? | -17% | 18 | ? | · | ?
c1ccc2c(c1)[nH]c1cnccc12 | -7% | -11% | 7 | -2% | 2 | i
CC(NCc1ccc(Cl)cc1Cl)C(O)c1ccccc1 (stereo not given) | 15% | -25% | -33 | -19% | -56* | i
Clc1ccccc1N1CCN(Cc2ccc3c(c2)OCO3)CC1 | -21% | -43% | -14 | ? | -88* | ?
COc1ccccc1CNC(=O)CCC1N=C2c3ccccc3N=C(SCc3cccc(Cl)c3)N2C1=O (stereo not given) | · | -22% | 6 | ? | · | ·
S=c1[nH]nc(Cn2c(-c3ccccn3)nc3ccccc32)n1-c1ccc2c(c1)OCCO2 | 14% | -13% | 4 | 8% | -29 | i
CC(=O)O[C@H]1CC[C@]2(C=O)C3CC[C@]4(C)[C@@H](C5=CC(=O)OC5)CC[C@]4(O)C3CC[C@]2(O)C1 (stereo not given in full) | · | -34% | · | 11µM* | · | ·
O=C1C(I)=CC(=C(c2cc(I)c(O)c(I)c2)c2ccccc2C(=O)O)C=C1I | 9% | · | 14 | · | · | ?
Cc1ccc2c(c1)c(C1=c3ccccc3=NC1=O)c(O)n2C | · | -16% | -5 | -18% | -80* | ?
CCNC(=O)CC1N=C(c2ccc(Cl)cc2)c2cc(OC)ccc2-n2c(C)nnc21 (stereo not given) | 77% | · | · | · | · | ·
Cc1ccc(-c2cc(-c3ccc(C)cc3)[n+](C)o2)cc1 | -35% | -30% | -3 | 7.1µM* | 20 | i
